Among all 220,000 compounds or so, about 10 (0.005%) were called active. The rule behind the calls is not given here. Shown is part of a subset that was picked to be rich in actives.

This passage reports Conc @ Max Fold Incr results from ChEMBL document CHEMBL1201862, “PubChem BioAssay data set” (2004).

The test can be described thus: compounds boosting herpes simplex virus growth – fold increase, host cell viability (AID 1956). The test is classed as functional.
For `N#C/C(=C/c1ccc(N2CCOCC2)o1)C(=O)NC1CCCCC1`, the Conc @ Max Fold Incr was 25 µM (active).
